Out of some 2,400 compounds screened, about 180 (7.5%) were called active. The list comes from a sample in which actives are over-represented; it also holds similar structures and randomly drawn compounds. Values without a mark were called inactive.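 The calls were made as follows: active = readout below zero, meaning a drop past 3 SD under the dofetilide-free negative control mean; inactive = the rest.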
Target: Potassium voltage-gated channel subfamily KQT member 2 (Rattus norvegicus) (UniProt O88943)
Sequence (O88943 whole entry, looked up): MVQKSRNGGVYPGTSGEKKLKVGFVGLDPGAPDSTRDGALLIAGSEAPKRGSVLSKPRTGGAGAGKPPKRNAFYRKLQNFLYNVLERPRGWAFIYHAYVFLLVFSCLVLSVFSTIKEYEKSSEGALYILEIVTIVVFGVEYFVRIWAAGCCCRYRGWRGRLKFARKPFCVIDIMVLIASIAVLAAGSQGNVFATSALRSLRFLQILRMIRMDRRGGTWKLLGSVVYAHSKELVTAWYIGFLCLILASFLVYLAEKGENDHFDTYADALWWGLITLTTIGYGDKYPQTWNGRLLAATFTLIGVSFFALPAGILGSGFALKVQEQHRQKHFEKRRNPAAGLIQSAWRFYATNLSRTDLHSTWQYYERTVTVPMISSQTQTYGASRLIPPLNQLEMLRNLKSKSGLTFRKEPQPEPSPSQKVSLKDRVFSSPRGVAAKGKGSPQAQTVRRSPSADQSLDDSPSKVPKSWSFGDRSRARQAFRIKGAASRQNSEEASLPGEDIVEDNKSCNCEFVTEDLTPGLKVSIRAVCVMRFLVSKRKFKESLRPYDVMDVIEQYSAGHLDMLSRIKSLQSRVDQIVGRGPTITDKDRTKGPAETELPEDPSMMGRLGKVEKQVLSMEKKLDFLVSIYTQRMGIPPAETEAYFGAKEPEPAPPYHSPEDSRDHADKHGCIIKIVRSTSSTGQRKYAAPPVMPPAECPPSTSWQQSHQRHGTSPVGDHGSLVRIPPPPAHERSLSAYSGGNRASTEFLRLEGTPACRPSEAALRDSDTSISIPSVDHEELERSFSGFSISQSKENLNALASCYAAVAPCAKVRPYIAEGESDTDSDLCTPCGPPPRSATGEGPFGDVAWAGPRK
Assay: rat KCNQ2 channel inhibition by compounds alone, confirmation, counter-screen for hERG block protector project, cell-based, CHO, FluxOR thallium flux (AID 1946)
Conditions: CHO-KCNQ2 cells, FluxOR thallium flux fluorescence; at 10 µM; active compounds read low; zero marks the 3-SD hit cutoff

SMILES | activity change vs negative control
CN(C)CCNc1ncnc2c1sc1nc(N3CCCC3)c3c(c12)CC(C)(C)OC3 | 8.8%
CC1c2nc3ccccc3n2C(CC(=O)NCCCN2CCOCC2)C(=O)N1Cc1ccccc1 (stereo unspecified) | 12%
COc1ccc([N+](=O)[O-])cc1N(CC(=O)NCc1ccco1)S(C)(=O)=O | 9.4%
O=C(c1ccc(C(F)(F)F)cc1)C1CCCN(C(=O)CCc2ccncc2)C1 (stereo unspecified) | 4.7%
CCOc1cccc(C(=O)Nc2ccc3[nH]ncc3c2)c1 | 15.6%
COc1cccc(C=NCCCN=Cc2cccc(OC)c2O)c1O | 37.4%
CNC(=S)Nc1sc2c(c1C(=O)OC)CCC2 | 31.9%
O=C(N=Nc1c(O)[nH]c2ccc([N+](=O)[O-])cc12)c1cc(-c2ccccc2Cl)nc2ccccc12 | 3.8%
COC(=O)CNc1nc(Cl)nc(Nc2ccc(C)cc2)n1 | -0.4% (active)
C=CCn1c(O)c(N=NC(=S)Nc2ccc(OC)cc2)c2ccccc21 | 39.5%
CCOC(=O)c1sc(NC(=S)NC(=O)c2cccc(OC)c2)nc1C | 28.4%
Cc1ccccc1C(=O)NNC(=O)C(=O)Nc1cccc(Cl)c1C | 40.7%
CCC1CCc2c(sc(NC(=O)C3CC=CCC3C(=O)O)c2C#N)C1 (stereo unspecified) | 32.7%
CCCN(CCC)C(=S)NC(=O)c1ccc(Cl)cc1Cl | 78%
c1ccc2c(c1)c1ccccc1n1c(-c3ccc4c(c3)OCO4)nnc21 | 11.9%
C/C(=N\NC(N)=S)c1ccncc1 | 19.1%
CCCOc1ccc(OC(=O)c2ccc(Br)o2)cc1 | 20.9%
Oc1c(Br)cc(Br)cc1C=Nc1cccc2ncccc12 | 52.3%
CCCn1c(SCC(=O)N2CCN(C(C)=O)CC2)nc2sc3c(c2c1=O)CCC3 | 51.5%
O=c1c2ccc(Cl)cc2[nH]c(=S)n1CCC1=CCCCC1 | 32.4%
C=CCn1c(SCc2ccc(C(=O)O)cc2)nc2sc(C)c(C)c2c1=O | 68%
CN(Cc1ccccc1)C(=S)NC(=O)c1cccs1 | 31.2%

SMILES | activity change vs negative control
O=C(NC(=S)Nc1ccccc1N1CCCC1)c1ccccc1Br | -8.3% (active)
CC1CCN(C(=S)NC(=O)c2cccc([N+](=O)[O-])c2)CC1 | 37.1%
CSc1nc2sc3c(c2c(=S)[nH]1)CC(C)(C)OC3 | 95%
CCOC(=O)C(=CNc1ccc(N2CCOCC2)cc1)C(=O)OCC | 29.7%
Cc1ccc2oc3c(c(=O)c2c1)C(c1cccs1)N(CCCN(C)C)C3=O (stereo unspecified) | 21.6%
Cc1ccc(C(=O)NNC(=S)NC(=O)c2ccc(Cl)cc2)cc1 | 0.8%
Cc1cc(Cl)ccc1OC(C)C(=O)NCCc1ccc2c(c1)OCCO2 (stereo unspecified) | -9.4% (active)
O=C(NC(=S)N(CCc1ccccc1)CCc1ccccc1)c1ccco1 | 67.4%
O=C(CCc1ccccc1)Nc1nnc(-c2ccccn2)o1 | -2.9% (active)
COc1ccc(-c2nc(=S)c3ccc4ccccc4c3[nH]2)cc1 | 74.5%
COc1ccc(CS(=O)(=O)CC2(O)CCN(C(=O)c3cccc(C(F)(F)F)c3)CC2)cc1 | -2.4% (active)
CCNC(=S)Nc1nc2c(cc1C(=O)OCC)CCCC2 | 29.4%
CCN1C(=O)/C(=C/c2ccc(C)s2)NC1=S | 65.6%
CC(C)CN1C(=O)/C(=C/c2cccs2)NC1=S | 113%
CCOC(=O)C1=C(N)Oc2cc(O)ccc2C1c1cccnc1 (stereo unspecified) | -1.7% (active)
CS(=O)(=O)N(Cc1ccccc1)c1ccc(C(=O)Nc2ccc(C(N)=O)cc2)cc1 | 4.2%
CCOC(=O)CSc1nnc(NC(=O)c2ccc3c(c2)OCO3)s1 | 5.6%
Cc1csc(NC(=S)NC(=O)c2ccccc2)n1 | 36.6%
CCOC(=O)C(C)Sc1nc2c(c(-c3cccs3)c1C#N)CCC2 (stereo unspecified) | 6.3%
COc1ccccc1NC(=S)NC(=O)c1ccc(-c2ccc(Cl)cc2)o1 | 16.7%
Cc1nn(-c2ccccc2)c(Cl)c1/C=C1\SC(=S)NC1=O | 81.9%
C=CCc1cccc(C2Nc3ccccc3C(=O)N2O)c1O (stereo unspecified) | 19%

SMILES | activity change vs negative control
Cc1c(C(=O)NNC(=O)c2ccncc2)oc2ccc(Br)cc12 | -1.5% (active)
O=C(NN1C(=O)C2C(c3ccccc3)C=CC(c3ccccc3)C2C1=O)c1cccc(Br)c1 (stereo unspecified) | 10.8%
COc1ccc(-n2nc(C)cc2Nc2ccccc2C(=O)O)cc1 | 43.7%
COc1ccc(/C=C2\SC(=N)N(c3nccs3)C2=O)cc1OC | 6.8%
CCOC(=O)C1=C(c2ccccc2)NC(=O)NC1c1ccc(O)c(Cl)c1 (stereo unspecified) | 23.1%
COC(=O)c1ccc(C2C(C#N)=C(N)Oc3cc(O)ccc32)cc1 (stereo unspecified) | 12.7%
COc1ccc(C(=O)CC(=O)C(=O)Nc2ccccc2Cl)cc1 | 73.9%
CSC(=S)N/N=C/c1ccccc1 | 71%
Oc1c(N=NC(=S)Nc2ccccc2F)c2ccccc2n1Cc1ccccc1F | 10.9%
Cc1ccc(N/C=C/C(=O)c2cccs2)cc1 | 5%
S=c1[nH]c2cc(-c3ccccc3)ccc2o1 | 114%
CN(C)Cc1c(C(=O)N/N=C/c2ccccc2OCc2c(F)cccc2Cl)nnn1-c1nonc1N | -0.5% (active)
Cc1cc(C)c2nc(NC(=O)C3CCCO3)sc2c1 (stereo unspecified) | -2.4% (active)
O=C(CCN1C(=O)/C(=C\C=C\c2ccccc2)SC1=S)Nc1cccc(C(=O)O)c1 | 0.8%
Cc1nnc(NC(=O)C2CCCN(S(=O)(=O)c3ccccc3C(F)(F)F)C2)s1 (stereo unspecified) | 19.4%
O=C(NC(=S)Nc1cc(C(F)(F)F)ccc1Cl)c1ccccc1 | 8.2%
Cc1cc(C)cc(OCc2nnc(SCC(=O)Nc3ccccc3)o2)c1 | -2.3% (active)
C=CCn1c(SCC(=O)NCC2CCCO2)nnc1-c1ccccc1 (stereo unspecified) | 8.9%
Cc1nn(C)c(C(=O)NC(=S)Nc2ccc([N+](=O)[O-])cc2)c1Cl | 29.3%
O=c1c(O)c(-c2ccc3c(c2)OCO3)oc2ccccc12 | 35%
S=c1[nH]nc(-c2cccs2)n1/N=C/c1c(Cl)cccc1Cl | 42.5%
O=C(CSc1nnc(-c2ccncc2)o1)c1cccc([N+](=O)[O-])c1 | -7.8% (active)
